The list is not random: actives were taken first. Their share in the collection is about 19%.
HT1080NT lethal: kills 2HG-producing HT-1080-NT fibrosarcoma cells | Potency, µM (series often up to 46.1 µM), for inactives: top-dose activity, negative = less viability, hits mostly cytotoxic | 360,000 compounds, 1.6% hits | HT-1080-NT fibrosarcoma viability, CellTiter-Glo ATP luminescence, 48 h | AID 686970;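 also: NT is the 2HG producing partner of a matched IDH1 knockdown line; potency is read from the fitted curve at half-maximal effect; 0% = DMSO-treated cells and -100% = media-only wells without cells; nearly all actives have a fitted effect of over 55% in size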
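750 cells/well, RPMI + 5% FBS; 2 h settle, compound pin-transfer, 48 h at 37 degrees C. CellTiter-Glo 10 min RT, luminescence. Normalized to DMSO and media-only wells.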
TDP1 cell noCPT: qHTS for Inhibitors of human tyrosyl-DNA phosphodiesterase 1 (TDP1): qHTS in cells in absence of CPT; DT40 Tdp1-/- hTDP1 cells, no CPT, ATP luminescence, 48 h; Potency, µM (highest dose often 46.2 µM), without a hit: at the highest dose activity change, negative = growth inhibition, hits mostly inhibitors; 420,000 compounds, 15% hits; AID 686978, 2013; also: potency is read from the fitted curve at half-maximal effect; nearly all actives have a fitted effect of over 55% in size
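DT40 Tdp1-/-;hTDP1 cells, no CPT (DMSO vehicle only), 400 cells/well; compounds pin-transferred; ≥48 hr, 37 °C; CellTiter-Glo 30 min RT dark, luminescence read.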
TDP1 cell CPT: growth inhibition of DT40 Tdp1-/-;hTDP1 cells with camptothecin (screen for TDP1 inhibitors); chicken DT40 Tdp1-/-;hTDP1 cells + 20 nM CPT, ATP luminescence, 48 h; Potency, µM (top dose mostly 46.2 µM), inactives show top-dose activity change, negative = growth inhibition, usual class: inhibitors; 420,000 compounds, 12% hits; AID 686979; also: potency is read from the fitted curve at half-maximal effect; nearly all actives have a fitted effect of over 55% in size
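Cell growth measured by CellTiter-Glo luminescence after a minimum 48 h, 37 C compound exposure with 20 nM CPT in Tdp1-knockout DT40 cells stably expressing hTDP1, seeded 400/well; qHTS titration format.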
IL-1B inflam inh: inflammasome signaling inhibition, IL-1 beta readout | THP-1 LPS/ATP IL-1B secretion, AlphaLISA, 16 h; stronger effect = lower value | 360,000 compounds, 4.7% hits | activity change, % at 57.5 µM | AID 743279; in the data active = activity change below about -50%; inconclusive = mostly about -30% to -49%
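Secreted IL-1B measured by AlphaLISA bead assay after 16 h compound exposure of THP-1 cells; compounds (final up to 57.5 uM) added 1 h before LPS (250 ng/mL) and ATP (1.25 mM) stimulation; lower signal means less secretion.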
HT1080 IDH1KD tx: HT-1080 IDH1 knockdown cell toxicity (counter line); HT-1080 IDH1 knockdown viability, ATP luminescence, 48 h; 360,000 compounds, 2% hits; Potency, µM (top dose mostly 46.1 µM), for inactives: at the highest dose activity, negative = toxicity, actives largely listed as cytotoxic;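 also: potency is read from the fitted curve at half-maximal effect; 0% = DMSO wells and -100% = cell-free medium wells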
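Knockdown cells (IDH1KD HT-1080) received compounds 2 h after plating at 750 cells/well and were kept 48 h at 37 °C in 5% FBS RPMI. A CellTiter-Glo luminescence read gave % activity for curve fitting.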
Starred values were filed as active, the others as inactive; ? = inconclusive; · = not tested or not shown; [ ] = dose if it differs, or a comment. Unless noted, calls follow the shape of the dose curve; as a rule, active = well fitted curve in the direction sought with a large enough effect; inconclusive = small, poorly fitted or top-dose-only effect, or another doubt; inactive = no such curve, though single readings can be large; an effect the other way counts as inactive or inconclusive. Unless noted, % is scaled to controls: 0 for no effect and ±100 for the full control effect.

SMILES | HT1080NT lethal | TDP1 cell noCPT | TDP1 cell CPT | IL-1B inflam inh | HT1080 IDH1KD tx
COc1ccccc1Nc1nc(NCCC(C)C)nc(N)c1[N+](=O)[O-] | 8% | 18µM* | ? | 6 | 6%
COc1cc(CNC(=O)c2cc(-c3ccc(F)cc3C)n[nH]2)cc(OC)c1 | 26% | ? | ? | -16 | 27%
COc1ccc2oc(C(=O)c3ccccc3)c(NC(=O)CN3CCN(C)CC3)c2c1 | 6% | -6% | -6% | -18 | 14%
COC(=O)c1cccc(NC(=O)CCCOc2ccccc2)c1 | -3% | -2% | -1% | 10 | -1%
CCC(C)[C@H](NC(=O)N1CC(=O)Nc2ccccc21)C(=O)N[C@H](C(=O)O)c1ccccc1 (some centres undefined) | 8% | 2% | 4% | 31 | 8%
CCc1nc2cc(C(=O)N(C)CC3CCCN(C)C3)cc(NC(=O)c3ccccc3OC)c2n1C (centres undefined) | · | -7% | -2% | · | ·
CCOc1ccccc1C1CC(=O)Nc2cc(OC)c(OC)c(OC)c21 (centres undefined) | 8% | ? | ? | 5 | 13%
CCS(=O)(=O)c1ncc(Cl)c(C(=O)Nc2ccc(C)cc2)n1 | 18µM* | 1.8µM* | 1.6µM* | -99* | 15µM*
O=C(/C=C/c1ccccc1Cl)Nc1ccccc1 | -7% | -19% | -28% | -65* | -20%
COc1ccc(S(=O)(=O)N2CCN(c3ccccc3)CC2)cc1C(=O)N1CCCC1 | 3% | -20% | -1% | 10 | 5%
COc1ccc(S(=O)(=O)N(C)C[C@H]2Oc3ccc(NS(=O)(=O)c4ccc(F)cc4)cc3C(=O)N([C@H](C)CO)C[C@@H]2C)cc1 | 14% | ? | ? | -18 | 7%
Cc1nn(Cc2ccc(C(=O)NC(C)(C)C)o2)c(C)c1Br | -10% | 12µM* | 23µM* | -20 | -14%
CCOC(=O)[C@]12CCCC=C1N(Cc1ccc3c(c1)OCO3)C(=O)[C@H](CC(=O)N1CCC(c3ccccc3)CC1)C2 | ? | 21µM* | 18µM* | -76* | ?
COc1cc(-c2ccc3oc(-c4ccsc4)cc3c2)cc(OC)c1OC | 20% | -26% | ? | 12 | 5%
O=C(Nc1ccc([N+](=O)[O-])cc1)NN1CCCCCC1 | -1% | 15µM* | 23µM* | -99* | 1%
CCn1cc(CN(C)C(=O)CSc2nc(-c3ccco3)cc(C(F)(F)F)n2)c(C)n1 | -10% | 23µM* | ? | 8 | -24%
CCc1nn(CCCC(=O)N(C)Cc2ccccc2)c(=O)c2cc3occc3n12 | 9% | ? | 16µM* | 5 | 9%
CCc1ccc(OC(=O)CSc2nnc(-c3ccc(OC)c(OC)c3)o2)cc1 | · | -1% | -3% | · | ·
CCCCOC(=O)Cn1c(=O)n(CC(=O)OCCCC)c2ccccc21 | 3% | -20% | -12% | 12 | 1%[9.24 µM]
O=C(c1csnn1)N1CCC2(CCCN(C(c3ccccc3)c3ccccc3)C2)CC1 | · | ? | 18µM* | · | ·
COc1ccc(/C=N/NC(=O)c2c(C)nc3ccc(Cl)cn23)cc1OC | ? | 8.2µM* | 12µM* | 49 | -6%
CCN1C(=O)[C@@H]2[C@@H](c3ccc(-c4ccc5c(c4)OCO5)cc3)N3CCCC[C@@]3(C(=O)OC)[C@@H]2C1=O | 0% | 21µM* | 15µM* | -3 | 3%
Cc1ccnc(NC(=O)C2CCCN(S(=O)(=O)c3ccc4[nH]c(=O)ccc4c3)C2)c1 (centres undefined) | -3% | 24% | -3% | -3 | 6%
COc1ccccc1N(CC(=O)Nc1ccc2c(c1)OCO2)S(=O)(=O)c1ccccc1 | -8% | 13µM* | ? | 7 | -7%
CN1CCN(C(=O)C2=C[C@@H](c3coc4ccccc4c3=O)C[C@@H](OCc3ccc(CO)cc3)O2)CC1 | 7% | -8% | 2% | 12 | 14%
SMILES | HT1080NT lethal | TDP1 cell noCPT | TDP1 cell CPT | IL-1B inflam inh | HT1080 IDH1KD tx
CCn1cc(S(=O)(=O)c2cccc(C)c2)c(=O)c2cc(F)c(N3CCCC(C)C3)cc21 (centres undefined) | · | -7% | ? | · | ·
O=C(Oc1ccc(/C=N/Nc2nc(N3CCCCC3)nc(N3CCCCC3)n2)cc1)c1ccco1 | 2% | 16µM* | ? | -2 | 4%
CCc1ccc(C2c3c(-c4ccccc4O)n[nH]c3C(=O)N2Cc2ccncc2)cc1 (centres undefined) | · | 13µM* | 15µM* | · | ·
CC1CN(c2ccc(NS(=O)(=O)c3ccccc3)cc2C(=O)O)CC(C)O1 (centres undefined) | 6% | 5% | 23% | 26 | 6%
CCOC(=O)C1=C(C)N=c2s/c(=C/c3ccco3)c(=O)n2C1c1cccc(OC)c1 (centres undefined) | -11% | 23µM* | ? | -24 | -5%
N#C/C(=C\C=C\c1ccccc1)C(=O)NCc1cccnc1 | ? | 29µM* | 26µM* | -89* | ?
COC(=O)C1(C)CCc2c(ccc3ccccc23)C1=O (centres undefined) | 2% | -25% | -21% | 44 | 9%
CC(C)(CNC(=O)c1sc2cc(Cl)ccc2c1Cl)N1CCOCC1 | -10% | 16µM* | 16µM* | ? | 1%
Cc1cccc(OCc2nc(CC(=O)Nc3ccc(C)cc3C)cs2)c1 | · | ? | 15µM* | · | ·
Cc1cc(N2CCCCC2)nc2ccc(NC(=O)CCC(=O)NCCC(C)C)cc12 | -1% | -27% | -30% | 1 | 0%
O=C(CSc1cn(CC(=O)N2CCOCC2)c2ccccc12)Nc1ccccc1C(F)(F)F | · | -9% | -1% | · | ·
COCCCNC(=O)C[C@@H]1C[C@@]2(C(=O)OC)CCCCC=C2N(Cc2ccc3c(c2)OCO3)C1=O | 19% | ? | ? | 8 | 27%
COc1ccc(C(NC(=O)C2CCN(CCOc3ccc(Cl)cc3Cl)CC2)c2ccccn2)cc1 (centres undefined) | 23µM* | 23µM* | ? | -56* | 21µM*
CCN(CCO)c1ncnc2onc(-c3ccc(F)cc3)c12 | -1% | -22% | -26% | 8 | 0%
O=C(Nc1ccc2ccccc2c1)c1cnccn1 | 0% | -14% | -17% | -1 | -21%
CCOc1ccc(CCNC(=O)CCc2c(C)nc3cc(-c4ccccc4OC)nn3c2C)cc1 | · | 15µM* | ? | · | ·

Screens as filed in PubChem BioAssay.
